Test results published in PubChem BioAssay AID1159580 (chemical genetic matrix, 2015).
Values joined by “and” are separate entries in the source; they are usually repeats but may differ in a detail not shown here. Equal entries are not always repeated. Screen size: about 5,500 compounds; about 2,000 (36%) were called active. Another 18% or so got no clear call; they are omitted. Rule as the data show it: active = normalized growth mostly below about 0.91 (no sharp cut-off); inconclusive = no clear call, values can overlap the other calls; inactive = mostly above about 0.92. The list shows a part of the results.

Assay: chemical genetic growth profiling, strain panel (AID 1159580);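 also: tested at 20 µM; growth read once vehicle control cultures reached saturation at 30 °C; 1 = growth at the plate median or of vehicle wells; lower values mean less growth of the strain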
Details: S. cerevisiae deletion strains, growth OD

Measured: normalized growth

O=C(CCCN1CCC2(CC1)C(=O)NCN2c1ccccc1)c1ccc(F)cc1
inactive: locus YAL021C, strain ccr4, active compounds read low 0.956 | locus YAL026C, strain drs2, active compounds read low 0.981 | locus YAL030W, strain snc1, active compounds read low 0.983 | locus YAL040C, strain CLN3, active compounds read low 0.989 | locus YBL061C, strain skt5, active compounds read low 0.979 | locus YBR009C, strain hhf1, active compounds read low 1.02 | locus YBR021W, strain FUR4, active compounds read low 1 | locus YBR023C, strain chs3, active compounds read low 0.995 | locus YBR171W, strain sec66, active compounds read low 0.965 | locus YBR229C, strain ROT2, active compounds read low 0.964 | locus YBR231C, strain swc5, active compounds read low 1.04 | locus YBR279W, strain paf1, active compounds read low 0.983 | locus YCL016C, strain dcc1, active compounds read low 0.975 | locus YCL029C, strain bik1, active compounds read low 0.995 | locus YCL061C, strain MRC1 (second series), active compounds read low 0.999 | locus YCL061C, strain MRC1, active compounds read low 0.981 | locus YCL069W, strain vba3, active compounds read low 0.98 | locus YCR088W, strain abp1, active compounds read low 0.982 | locus YDL005C, strain med2, active compounds read low 0.961 | locus YDL035C, strain GPR1, active compounds read low 0.992 | locus YDL040C, strain nat1, active compounds read low 0.982 | locus YDL074C, strain BRE1, active compounds read low 0.972 | locus YDL101C, strain DUN1, active compounds read low 0.984 | locus YDL134C, strain PPH21, active compounds read low 1.01 | locus YDL185W, strain tfp1, active compounds read low 0.969 | locus YDL192W, strain arf1, active compounds read low 0.997 | locus YDR001C, strain nth1, active compounds read low 0.979 | locus YDR069C, strain doa4, active compounds read low 0.946 | locus YDR101C, strain arx1, active compounds read low 0.988 | locus YDR137W, strain rgp1, active compounds read low 0.993 | locus YDR150W, strain NUM1, active compounds read low 0.996 | locus YDR159W, strain sac3, active compounds read low 0.998 | locus YDR162C, strain NBP2, active compounds read low 0.999 | locus YDR195W, strain ref2 1.01 | locus YDR297W, strain sur2, active compounds read low 0.981 | locus YDR318W, strain mcm21, active compounds read low 0.993 | locus YDR334W, strain swr1, active compounds read low 0.969 | locus YDR335W, strain msn5, active compounds read low 0.966 | locus YDR363W, strain ESC2, active compounds read low 0.999 | locus YDR388W, active compounds read low 0.996 | locus YDR392W, strain spt3, active compounds read low 0.881 | locus YDR502C, strain sam2, active compounds read low 0.989 | locus YEL003W, strain gim4, active compounds read low 0.991 | locus YEL037C, strain rad23, active compounds read low 0.983 | locus YEL061C, strain CIN8 (second series), active compounds read low 0.992 | locus YEL061C, strain CIN8, active compounds read low 0.988 | locus YER002W, strain NOP16, active compounds read low 0.993 | locus YER015W, strain faa2, active compounds read low 1 | locus YER016W, strain bim1, active compounds read low 0.936 | locus YER110C, active compounds read low 0.99 | locus YER111C, strain swi4, active compounds read low 0.966 | locus YER155C, strain BEM2 (second series), active compounds read low 0.966 | locus YER155C, strain BEM2, active compounds read low 1 | locus YER167W, strain BCK2, active compounds read low 0.995 | locus YFR010W, strain ubp6, active compounds read low 1 | locus YGL078C, strain dbp3, active compounds read low 0.994 | locus YGL086W, strain mad1, active compounds read low 0.988 | locus YGL167C, strain pmr1, active compounds read low 0.922 | locus YGL173C, strain kem1, active compounds read low 0.998 | locus YGL227W, strain vid30, active compounds read low 0.993 | locus YGL240W, strain doc1, active compounds read low 0.991 | locus YGL248W, strain PDE1, active compounds read low 0.975 | locus YGL253W, strain hxk2, active compounds read low 0.993 | locus YGR078C, strain PAC10, active compounds read low 0.967 | locus YGR135W, strain pre9, active compounds read low 0.997 | locus YGR229C, strain SMI1, active compounds read low 0.994 and 0.978 | locus YGR252W, strain gcn5, active compounds read low 0.96 | locus YHR013C, strain ard1, active compounds read low 0.91 | locus YHR027C, strain rpn1, active compounds read low 0.994 | locus YHR030C, strain SLT2, active compounds read low 1 and 0.988 | locus YHR079C, strain IRE1 (second series), active compounds read low 0.989 | locus YHR079C, strain IRE1, active compounds read low 1.01 | locus YHR094C, strain hxt1, active compounds read low 0.998 | locus YHR129C, strain ARP1, active compounds read low 1 | locus YHR142W, strain chs7, active compounds read low 0.964 | locus YHR200W, strain rpn10, active compounds read low 0.987 | locus YIL066C, strain RNR3, active compounds read low 0.972 | locus YIL073C, strain SPO22, active compounds read low 1.07 | locus YIL125W, strain kgd1, active compounds read low 0.984 | locus YIR030C, strain dcg1, active compounds read low 0.994 | locus YJL092W, strain hpr5, active compounds read low 0.974 | locus YJL095W, strain BCK1 (second series), active compounds read low 0.982 | locus YJL095W, strain BCK1, active compounds read low 0.968 and 1.01 | locus YJL115W, strain asf1, active compounds read low 0.966 | locus YJL129C, strain trk1, active compounds read low 0.949 | locus YJL134W, strain LCB3, active compounds read low 1 | locus YJL154C, strain vps35, active compounds read low 0.969 | locus YJL164C, strain tpk1, active compounds read low 0.984 | locus YJL166W, strain qcr8, active compounds read low 0.99 | locus YJL168C, strain set2, active compounds read low 0.986 | locus YJL187C, strain SWE1 (second series), active compounds read low 0.969 | locus YJR043C, strain POL32, active compounds read low 0.997 | locus YJR066W, strain TOR1, active compounds read low 0.938 | locus YJR075W, strain HOC1, active compounds read low 0.985 and 0.996
